This note sets out measurements from PubChem BioAssay AID488832 (National Center for Advancing Translational Sciences (NCATS), 2010).

SMILES strings stand for the structures. Records with an inconclusive call do not appear. Activity calls are given as the source filed them. Calls come from the whole dose curve; as a rule, active = well fitted activation curve with a large enough effect; inconclusive = small, poorly fitted or top-dose-only effect; inactive = no such curve, though single readings can be large or run the other way.

A short description of the assay: Confirmation Concentration-Response Assay for Enhancers of SMN2 Splice Variant Expression for Further Probe SAR. The conditions noted are these: HEK293 SMN2 exon7-luciferase splicing reporter, luminescence, 30-36 h; series mostly up to 46.1 µM. The text has this:
NIH Chemical Genomics Center [NCGC] NIH Molecular Libraries Probe Production centers Network [MLPCN] MLPCN Grant: R03 MH084179-01 Assay Submitter (PI): Elliot Androphy NCGC Assay Overview: Spinal muscular atrophy (SMA) is caused by insufficient levels of the survival motor neuron protein SMN. The SMN locus on chromosome 5q13 contains two inverted copies of SMN called SMN1 and SMN2 which are 99% identical at the amino acid level. SMN1 is a fully functional protein and SMN2 skips exon 7 90% of the time. Skipping of exon 7 produces non-functional protein product. 10% of the SMN2 protein includes exon 7 and is fully functional. In the SMA disease state, mutations in the SMN1 locus are the cause of the disease state. Because only 10% of SMN2 is of the fully functional form, it is not sufficient to overcome the deficiency produced by the loss of the SMN1 product. A therapy that either increase the amount of SMN2 product made or to increase the inclusion of exon 7 has been proposed for the treatment of SMA. We have designed an assay to identify small molecules that can increase the amount of functional SMN2 product by appending a luciferase reporter gene after the native SMN2 gene, such that inclusion of exon 7 in the expressed product places the luciferase sequence in frame, thus generating functional luciferase enzyme.
NCGC Assay Protocol Summary: This screen utilizes a luciferase reporter gene assay, combining the promoter with the major portion of the native SMN2 cDNA (exons 1 -7, intron 8 , exon 8 fused to luciferase) stably expressed in HEK293 cells. Compounds that increase luciferase signal presumably enhance expression of the functional SMN2 splice variant. Passaging media contained DMEM w/ glutamax (+phenol red) 10% FCS, 1x pen/strep, 200 ug/ml hygro, 1x sodium pyruvate. Assay media contained DMEM w/ glutamax (-phenol red) 10% FCS, 1x pen strep, 1x pyruvate Sequence, Parameter, Value, Description (1) Cells, 5 uL, 2000 cells/well, 1536 TC treated White solid bottom plate (2) Time, 10-12 hours, 37C 5% CO2 (3) Compound, 23 nl, MLSMR Library (4) Control Compound, 23 nL, Sodium butyrate st 4.5mM (final) conc (5) Time, 30-36 hours, 37C 5% CO2 (6) Reagent, 3 ul, One Glo (TM) from Promega (7) Time, 5-15 minutes, Room temp (8) Detector, Viewlux: luminescent read, 60 second integration, high speed 2x binning Keywords: Spinal muscular atrophy, SMA, SMN2, high throughput screening, MLSMR, MLPCN, NIH Roadmap, qHTS and NCGC
Turning to `CS(=O)(=O)N1CCN(c2nc(-c3ccc(Br)cc3)cs2)CC1`, the Potency result is “inactive”.
With `CCOC(=O)C1CCN(c2nc(-c3ccc(Br)cc3)cs2)CC1`, the Potency is 4870 nM (active).
Regarding `CN(C)c1cccc(-c2cnc(N3CCC(C(N)=O)CC3)s2)c1`, the Potency is 24.4 nM (active).
For `CSc1ccc(-c2cnc(N3CCC(C(N)=O)CC3)s2)cc1`, the Potency was 31 nM (active).
With `N#Cc1cccc(-c2csc(N3CCC(C(N)=O)CC3)n2)c1` the entry was “inactive”.
Turning to `O=C(c1ccco1)N1CCN(c2nc(-c3ccc(Br)cc3)cs2)CC1`, the Potency entry was “inactive”.
Under `NC(=O)C1CCN(c2ncc(-c3ccc4c(c3)OCCO4)s2)CC1` stands 86.7 nM (active); under `Cc1ccc(-c2ccnc(N3CCC(C(N)=O)CC3)n2)cc1`, 308 nM (active).
`CC(C)Oc1cccc(-c2ccnc(N3CCC(C(N)=O)CC3)n2)c1`: the Potency is 154 nM (active).
Consider `NC(=O)C1CCN(c2nc(-c3ccc(Oc4ccccc4)cc3)cs2)CC1`, for which the Potency was 4340 nM (active).
With `NC(=O)C1CCN(c2nnc(-c3ccc4c(c3)OCCCO4)s2)CC1`, the Potency was 97.2 nM (active).
Take `NC(=O)C1CCN(c2cc(-c3ccc4c(c3)OCCCO4)ncn2)CC1`: the Potency was 6140 nM (active).
With `NC(=O)C1CCN(c2nc(-c3cccc4ccccc34)cs2)CC1`, the Potency result was “inactive”.
Consider `NC(=O)C1CCN(c2ncc(-c3cccc(N4CCCC4)c3)s2)CC1`, for which the Potency is 345 nM (active).
In the case of `CN(C)c1cccc(-c2ncnc(N3CCC(C(N)=O)CC3)n2)c1`, the Potency is 772 nM (active).
On to `O=C(NCCCCc1ccccc1)C1CCN(c2nc(-c3ccc(Br)cc3)cs2)CC1`, for which the Potency entry was “inactive”.
As to `CCOc1ccc(-c2csc(N3CCC(C(N)=O)CC3)n2)cc1`, the Potency was 3070 nM (active).
Regarding `CN(C)c1cccc(-c2cnc(N3CCC(c4ncc[nH]4)CC3)s2)c1`, the Potency is 3450 nM (active).
With `COc1cccc(-c2csc(N3CCC(C(N)=O)CC3)n2)c1`, the Potency was 1090 nM (active).
Consider `Cc1cnc(N2CCC(C(N)=O)CC2)nc1-c1cccc(N(C)C)c1`, for which the Potency result is “inactive”.
With `NC(=O)C1CCN(c2ncc(Br)s2)CC1`, the Potency entry was “inactive”.
As for `O=C(Nc1ccccc1)C1CCN(c2nc(-c3ccc(Br)cc3)cs2)CC1`, the Potency is 1540 nM (active).
For the compound `NC(=O)C1CCN(c2nccc(-c3ccc4c(c3)OCCCO4)n2)CC1`, the Potency was 1540 nM (active).
For the compound `Nc1nc(N)c2c(OCC3CCN(Cc4ccccc4F)CC3)cccc2n1`, the Potency entry was “inactive”.
As for `Cc1cccc(-c2csc(N3CCC(C(N)=O)CC3)n2)c1`, the Potency was 15400 nM (active).
On to `O=S(=O)(c1ccccc1)N1CCN(c2nc(-c3ccc(Br)cc3)cs2)CC1`, for which the Potency result was “inactive”.
Under `O=C(Nc1ccccc1)C1CCN(c2ncc(-c3ccc4c(c3)OCCCO4)s2)CC1` stands 48.7 nM (active).
With `NC(=O)C1CCN(c2nc(-c3ccc(OC(F)(F)F)cc3)cs2)CC1`, the Potency is 3070 nM (active).
Under `CN(C)c1cccc(-c2cc(N3CCC(C(N)=O)CC3)ncn2)c1` stands 4870 nM (active); under `CC(C)Oc1ccc(-c2csc(N3CCC(C(N)=O)CC3)n2)cc1`, 3870 nM (active); under `NC(=O)C1CCN(c2ncc(-c3ccc4c(c3)OC(F)(F)O4)s2)CC1`, 194 nM (active).
As for `CC(C)Oc1cccc(-c2csc(N3CCC(C(N)=O)CC3)n2)c1`, the Potency is 688 nM (active).
With `O=C(NCCCc1ccccc1)C1CCN(c2nc(-c3ccc(Br)cc3)cs2)CC1`, the Potency result is “inactive”.
As to `NC(=O)C1CCN(c2nc(-c3ccc(Cl)cc3)cs2)CC1`, the Potency is 1090 nM (active).
For `NC(=O)C1CCN(c2nc(-c3ccc(C(F)(F)F)cc3)cs2)CC1`, the Potency is 867 nM (active).
Consider `O=C(c1ccccc1)N1CCN(c2nc(-c3ccc(Br)cc3)cs2)CC1`, for which the Potency entry was “inactive”.
For the compound `NC(=O)C1CCN(c2nc(-c3ccc4c(c3)CCO4)cs2)CC1`, the Potency is 12200 nM (active).
`NC1CCN(c2nc(-c3ccc(Br)cc3)cs2)CC1`: the Potency was 1940 nM (active).
With `CN(C)c1cccc(-c2nccc(N3CCC(C(N)=O)CC3)n2)c1`, the Potency is 12200 nM (active).
Under `CS(=O)(=O)c1ccc(-c2csc(N3CCC(C(N)=O)CC3)n2)cc1` stands “inactive”.
